Test results reported in the supplement of paper PMC3545927.
The other results are listed elsewhere or left out. How many sequences the whole screen found active is unknown.

Target: furin, P09958
Assay: furin cleavage Z-score vs untreated control; higher = more cleavage, active = 3.5 or more, inactive = 1 or less, 8 variable residues between constant flanks
Summary of the method: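 Reactions of 0.01 ml ran for 7.5, 15 or 30 min in 50 mM HEPES pH 7.5 with CaCl2 and NaCl, at 1:10 enzyme:substrate. In them, purified furin acted on bead-held 8-mer peptides fused to a cDNA oligonucleotide. The cleavage Z-score was obtained by lowess-adjusting log sequencing counts of released DNA against furin-free reactions and scaling by median absolute deviation.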

Chain of furin, P09958 (P09958 whole entry): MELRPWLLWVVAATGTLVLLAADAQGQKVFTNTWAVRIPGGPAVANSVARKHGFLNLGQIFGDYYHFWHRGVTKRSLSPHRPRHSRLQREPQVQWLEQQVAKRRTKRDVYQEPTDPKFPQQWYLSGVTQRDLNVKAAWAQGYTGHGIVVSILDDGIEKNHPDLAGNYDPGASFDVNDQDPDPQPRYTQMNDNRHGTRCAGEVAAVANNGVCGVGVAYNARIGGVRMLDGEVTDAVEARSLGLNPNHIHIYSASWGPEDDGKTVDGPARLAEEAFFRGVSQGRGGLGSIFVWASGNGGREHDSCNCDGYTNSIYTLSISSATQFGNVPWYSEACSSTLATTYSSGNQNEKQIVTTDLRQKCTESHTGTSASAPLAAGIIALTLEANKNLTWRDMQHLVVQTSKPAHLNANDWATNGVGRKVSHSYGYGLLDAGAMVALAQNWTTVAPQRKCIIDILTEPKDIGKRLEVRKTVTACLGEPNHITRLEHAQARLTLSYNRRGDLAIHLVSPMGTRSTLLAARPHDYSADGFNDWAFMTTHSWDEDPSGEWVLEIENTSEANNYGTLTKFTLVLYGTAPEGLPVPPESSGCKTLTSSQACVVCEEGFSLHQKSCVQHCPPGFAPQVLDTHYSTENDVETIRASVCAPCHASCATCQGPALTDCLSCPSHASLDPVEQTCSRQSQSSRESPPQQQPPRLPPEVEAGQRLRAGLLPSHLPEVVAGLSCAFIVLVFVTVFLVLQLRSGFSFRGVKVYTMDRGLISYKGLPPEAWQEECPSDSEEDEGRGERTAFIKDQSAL

Row | Sequence | furin cleavage Z-score (7.5 min) | furin cleavage Z-score (15 min) | furin cleavage Z-score (30 min)
1 | CAVVCCSHSYAGNASASA [HC2055] | 1.14 | -0.432 (inactive) | 0.703 (inactive)
2 | CAGEECSQHLAGNASASA [HC1676] | 0.0385 (inactive) | 1.42 | -0.903 (inactive)
3 | CARRRRDLGSAGNASASA [FS-2517] | 10.6 (active) | 10 (active) | 9.26 (active)
4 | CANEITLTHPAGNASASA [HC977] | -0.433 (inactive) | 0.337 (inactive) | 0.088 (inactive)
5 | CAVNSWLGNIAGNASASA [HC1573] | 1.52 | 0.0684 (inactive) | -1.01 (inactive)
6 | CARPPLGNWFAGNASASA [HC432] | 1.77 | 0.979 (inactive) | -0.0677 (inactive)
7 | CARKERRKHKAGNASASA [FS-2959] | -0.0944 (inactive) | -0.106 (inactive) | 0.503 (inactive)
8 | CANKKRGGTAAGNASASA [WN4] | -1.48 (inactive) | -0.337 (inactive) | -0.0754 (inactive)
9 | CAQWARYARWAGNASASA [FS-484] | -0.0806 (inactive) | 1.37 | 2.8
10 | CANKKRKARWAGNASASA [FS-1238] | 6.93 (active) | 7.47 (active) | 9.18 (active)
11 | CAWEKRSRGQAGNASASA [FS-2625] | -0.652 (inactive) | -0.795 (inactive) | -0.906 (inactive)
12 | CAAKERLKRKAGNASASA [FS-213] | 9.07 (active) | 9.78 (active) | 9.62 (active)
13 | CADPKRTIGQAGNASASA [FS-1982] | 0.168 (inactive) | -0.891 (inactive) | -1.67 (inactive)
14 | CAKRKRWTGQAGNASASA [FS-2478] | 1 | 4.62 (active) | 4.37 (active)
15 | CALSKRKKRKAGNASASA [FS-827] | 8.35 (active) | 9.52 (active) | 8.96 (active)
16 | CATTCCSGSWAGNASASA [HC1880] | -0.863 (inactive) | -1.92 (inactive) | -0.734 (inactive)
17 | CAQVPCHRPSAGNASASA [HC2322] | 0.276 (inactive) | 1.25 | 1.48
18 | CAKKKRRKRKAGNASASA [FS-1218] | 5.44 (active) | 7 (active) | 6.09 (active)
19 | CAKNMRRKRKAGNASASA [FS-1222] | 9.63 (active) | 9.29 (active) | 7.84 (active)
20 | CAGRSHSKRKAGNASASA [FS-245] | 1.44 | 0.295 (inactive) | 1.58
21 | CAKRKRSKRKAGNASASA [FS-1223] | 10.8 (active) | 10.5 (active) | 8.25 (active)
22 | CAKKKRVVPKAGNASASA [FS-2122] | -1.74 (inactive) | -0.376 (inactive) | -0.937 (inactive)
23 | CAKKKRKFSKAGNASASA [FS-2866] | -0.0204 (inactive) | -0.905 (inactive) | -0.0235 (inactive)
24 | CAKKKRAACKAGNASASA [FS-2541] | 0.497 (inactive) | -0.617 (inactive) | 1.88
25 | CAKKKRKKRKAGNASASA [FS-673] | 4.92 (active) | 5.01 (active) | 5.6 (active)
26 | CALGALTGTYAGNASASA [HC631] | -0.145 (inactive) | 0.814 (inactive) | 0.51 (inactive)
27 | CAVFPDLGVRAGNASASA [HC1451] | -2.35 (inactive) | -0.19 (inactive) | 0.302 (inactive)
